These sequences were tested on THRa:RXRa (NR concentration 90 nM, RXRa partner concentration 90 nM) (assay: PBM binding z-score (relative to random genomic background probes); higher = stronger binding; sequences stand for … in GC…GCGATTGACAGCGTAGAATGAAGG).
Summary of the method: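 Regression normalization was applied to scanned fluorescence from custom Agilent 4×180K protein-binding microarrays. Before scanning, arrays were incubated 1 h with ligand-free nuclear receptor dimers, and binding was detected with antibodies against each partner (one per run). Binding z-scores use the random background probes as reference.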

Row | Sequence | PBM binding z-score
1 | CCGAGTAGGTTATGGGGCATTAAGGCAACGGTGA | 0.981
2 | CCAGACAGGTGAGTAGGTAACTCAGCCTCGATTA | 0.0417
3 | CCTATTTGGTCAAGGTCACACACGCTATAGGTAC | 4.2
4 | TCTATTAGTTGATTACGGCAACCGAAACAGCGGA | 0.122
5 | ATATGTACGTTACATCCGGGTCATTCAGGCTATG | 3.14
6 | CCTTACGGGTCACTCCAGGTTATAGTATCGGAGT | 5.23
7 | TCTTGTAGATCAAGCAGGTTTAGAAAGCCTGAGT | -0.173
8 | CGTCCAAGTTCAATGCTAGGTCAGTGAAAGCATT | 3.53
9 | AGAACGAGGGCAATGAGTTGAGAGCACGGGTGGC | 1.1
10 | CGTCCAAGGTCAAGGTCAGAGAAAGAGACTCGAA | 4.16
11 | ATCGAAAGGTCGTGAGGTGAGTATGCAGAAAGGC | 3.56
12 | TCGAGTAGGTTACCAATGGGGCATTCTGCTTTCT | -0.229
13 | CCTTTCGGGTCACGAGGTTATAGCACGACGAGCG | 4.52
14 | ACAGACAGGTGAGTGAAGGAAACTCAGCTGGACG | -0.366
15 | CTACCCAGGTGAACAAGGTCGTTGATTACTATTC | 2.94
16 | CCTAGTTGGTCAAGGTCACACTCGCTATAGGTAC | 3.92
17 | CAAACTAGGTCAAGGTCAAACTCGGTTTGTGCCA | 4.64
18 | ACTAGCAGGCCAAGATTGGGTCACTCAAACAAAG | 1.84
19 | CCTACTGGGCCAAGGTCCTTGATCAGTCAAAGCA | -0.0193
20 | GCGACTGGGGCAATGCAGGTTACCATAAGGTTGG | 2.56

Row | Sequence | PBM binding z-score
21 | TCTTGTAGATCAAAAGAGGTTAAGAAAGTGCGCT | 2.6
22 | CCAGACAGGTGAAAGGTAAATCAGTCTGGTACGC | 0.832
23 | TCTAGCAGGCCAGAGGTTCACTCAAGAGGTACGG | 0.0642
24 | TCTTGTAAATCAGCAGGTTAAGAAAGCTGGCCAA | 0.32
25 | TCTAGCAGGCCAGAGAGTCACTCAAGAGGTACGG | -0.304
26 | CCTACTGGGCCGCGAAAGGTCATTGATTCAGTGA | 3.25
27 | CAAACTAGGTCAAGAGGTCAATGTCCGCTTCCCG | 4.21
28 | AGAACGAGGGGAATGAGTTGATAGCACGGGTGGC | 0.0318
29 | CTACCAAGGTGAACAAGGTCCTTGATTACTATTC | 2.29
30 | CCTACTGGGCCATCACGTCATTGATATCAACGTT | -0.192
31 | TCTCGGAGGACACGAAAGGTCAGAGCGCGACATC | 3.82
32 | ATATGTAGGTTAAGGGTCATTCAGGTTGGTTCGC | 3.68
33 | TCTCGGAGGACACGAAAGGTCAGCGCTCGACATC | 3.89
34 | CGAACTCGGTCAGAACAGGACAGTGAAGGATGAT | 1.78
35 | GCGACTGGGACAAAGCAGGTTACCATAAGGTTGG | 1.59
36 | ATCGAAAGGTCGACGAGGTGAGTACACACCGTTT | 3.7
37 | TCGAGTAGGTTAGTCGGGGCCTTCAGCCAACATA | 1.57
38 | CCTACTGGGCCAAAGGTCGTTGATTCCAATGCTC | 1.5
39 | ATCTCTAGGTAACAAGCTCAGTGAAAGAGAGGAC | 1
40 | TCTTGTAGATCAACAGAGGTTAAGAAAGTGCGCT | 2.55

— the supplement of paper PMC6555819
